Results filed as inconclusive are left out. A number with no mark means an inactive call. Calls of active or inactive are those of the source. The call rests on the fitted dose curve; in most records, active means well fitted curve in the direction sought with a large enough effect; inconclusive means small, poorly fitted or top-dose-only effect, or another doubt; inactive means no such curve, though single readings can be large or run the other way.

Relaxin receptor 1 (Homo sapiens), sequence (Q9HBX9 whole entry, looked up): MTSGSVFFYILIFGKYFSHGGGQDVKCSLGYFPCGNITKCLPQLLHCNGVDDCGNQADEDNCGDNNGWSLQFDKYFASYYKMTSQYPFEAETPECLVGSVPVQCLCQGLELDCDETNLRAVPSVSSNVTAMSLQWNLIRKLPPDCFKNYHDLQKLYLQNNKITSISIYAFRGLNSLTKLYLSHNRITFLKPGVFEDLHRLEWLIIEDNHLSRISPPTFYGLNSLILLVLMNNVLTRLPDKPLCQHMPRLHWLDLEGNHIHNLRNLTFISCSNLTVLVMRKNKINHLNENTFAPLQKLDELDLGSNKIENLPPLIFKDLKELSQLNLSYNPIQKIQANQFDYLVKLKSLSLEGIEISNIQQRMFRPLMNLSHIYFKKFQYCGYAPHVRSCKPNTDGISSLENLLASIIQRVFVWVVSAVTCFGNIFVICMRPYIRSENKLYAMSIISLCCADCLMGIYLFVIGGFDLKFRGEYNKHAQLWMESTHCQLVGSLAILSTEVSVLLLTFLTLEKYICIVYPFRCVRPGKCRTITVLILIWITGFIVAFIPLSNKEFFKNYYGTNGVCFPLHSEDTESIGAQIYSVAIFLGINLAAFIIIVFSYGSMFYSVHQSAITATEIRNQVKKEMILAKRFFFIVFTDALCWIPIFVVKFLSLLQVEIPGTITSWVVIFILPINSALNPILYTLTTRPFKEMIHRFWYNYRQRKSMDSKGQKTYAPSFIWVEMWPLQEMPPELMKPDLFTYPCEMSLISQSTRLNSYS

The experiment has as its target Relaxin receptor 1 (Homo sapiens) (UniProt Q9HBX9). The experiment in a line: qHTS Assay for Agonists of the Relaxin Receptor RXFP1: RXFP1 SAR. Particulars: HEK293T-RXFP1 cAMP TR-FRET, 30 min; efficacy: stronger effect = higher value. From the text:
The relaxin hormone is involved in the variety of biological functions in normal tissues and diseases. The role of relaxin is well-established in female reproduction and parturition, mammary gland and endometrial development, maintenance of myometrial quiescence during pregnancy. Relaxin signaling through its G protein-coupled receptor (GPCR) RXFP1 results in ECM remodeling through regulation of collagen deposition, cell invasiveness, proliferation and overall tissue homeostasis. […] Recombinant human relaxin (rhRlx) is currently being tested in clinical trials as a protective agent in congestive heart failure, in treating severe preeclampsia, and as an anti-fibrotic agent in systemic sclerosis. Upon relaxin binding RXFP1 activation leads to the activation of adenylate cyclase (AC) via Gs. cAMP will activate PKA, which phosphorylates many signaling proteins. Thus, detection of cAMP increase is an easy and reliable indication of relaxin receptor activation. To screen for agonists of the relaxin receptor, a HEK293T cell line stably transfected with RXFP1 was used. RXFP1 activation was assayed by changes in cAMP levels as detected with a time-resolved fluorescence energy transfer (TR-FRET) cAMP detection kit. NIH Chemical Genomics Center [NCGC] NIH Molecular Libraries Probe Production Centers Network [MLPCN] MLPCN Grant: R03 MH085705-01A1 Assay Submitter (PI): Alexander Agoulnik
This is a cell-based assay for cAMP second messenger response to screen for agonists of the RXFP1 receptor. The assay was conducted in the presence of a PDE4 inhibitor (Ro 20174). The cells were lysed and the cAMP levels were measured with a TR-FRET cAMP kit. Presence of cAMP in the cell lysate disrupts binding between the cryptate-labeled anti-cAMP and d2-labeled cAMP pair, leading to a decrease in the TR-FRET signal. Data were normalized to the controls for basal activity (buffer only) and 100% activity (29 nM porcine relaxin). The EC50 values were determined from concentration-response data modeled with the standard Hill equation 1536-well assay protocol for the HEK293 RXFP1 cAMP assay: (1) Add 3 ul HEK293 RXFP1 cell culture. 2000 cells/well in DMEM/F12, 10% FBS, 1x Pen/Strep (dispensed offline with MultiDrop Combi). (2) Incubate 16-24 hr at 37C, 5% CO2. (3) Add 1 ul 400uM Ro20174 in DPBS, 0.05% BSA, 0.005% Tween 20. (3) Add 23 nl compounds in DMSO solution. Final concentration was 0.5 - 58 uM. (4) Incubate 30 min at 37C, 5% CO2. (5) Add 1 ul cAMP-d2 in lysis buffer (HTRF cAMP HiRange kit, CisBio). (6) Add 1 ul anti-cAMP antibody-cryptate in lysis buffer (HTRF cAMP HiRange kit, CisBio). (7) Incubate 30 min at room temperature. (6) Detect the assay plate in a ViewLux plate reader (PerkinElmer) with Ex=320 nm, Em1=615 nm and Em2=665 nm. Keywords: relaxin, RXFP1, RXFP2, G-protein coupled receptor, cAMP, agonist, high throughput screening, MLSMR, MLSCN, NIH Roadmap, qHTS and NCGC
Background: qHTS replaces the single test concentration by a dilution series.
Regarding `CCOc1ccccc1C(=O)Nc1cnccc1C(=O)Nc1cccc(S(=O)(=O)C(F)(F)F)c1`, the Potency was 2970 nM (active).

As for `O=C(Nc1cccc(C(F)(F)F)c1)c1ccccc1NC(=O)C1CCCC1`, the Potency was 2360 nM (active).

In the case of `COc1ccc(C(=O)Nc2ccccc2C(=O)Nc2cccc(C(F)(F)F)c2)cc1`, the Potency is 9400 nM (active).

As for `CCCCC(=O)Nc1ccccc1C(=O)Nc1cccc(C(F)(F)F)c1`, the Potency was 5290 nM (active).

As to `CCCOc1ccccc1C(=O)Nc1ccccc1C(=O)Nc1cccc(S(=O)(=O)C(F)(F)F)c1`, the Potency was 52.9 nM (active).

`CCCCOc1ccccc1C(=O)Nc1ccccc1C(=O)Nc1cccc(S(=O)(=O)C(F)(F)F)c1`: the Potency was 47.1 nM (active).

Turning to `CN(C)CCOc1ccccc1C(=O)Nc1ccccc1C(=O)Nc1cccc(C(F)(F)F)c1`, the Potency was 3740 nM (active).

Regarding `COc1ccccc1C(=O)Nc1cccc(C(=O)Nc2cccc(C(F)(F)F)c2)c1`, the efficacy was 1.37%.

For the compound `COc1ccccc1C(=O)Nc1ccccc1C(=O)Nc1cccc(SC(F)(F)F)c1`, the Potency was 297 nM (active).

As for `CCC(CC)C(=O)Nc1ccccc1C(=O)Nc1cccc(C(F)(F)F)c1`, the Potency is 5290 nM (active).

Regarding `O=C(Nc1cccc(S(=O)(=O)C(F)(F)F)c1)c1ccccc1NC(=O)c1ccccc1OCC(F)(F)F`, the Potency was 66.6 nM (active).

In the case of `COCCOc1ccccc1C(=O)Nc1ccccc1C(=O)Nc1cccc(C(F)(F)F)c1`, the Potency was 747 nM (active).

Consider `O=C(NCc1ccco1)c1ccccc1NC(=O)c1ccccc1NC(=O)C1CCCCC1`, for which the Potency is 9400 nM (active).

On to `O=C(Nc1cccc(Br)c1)c1ccccc1NC(=O)C1CCCCC1`, for which the Potency was 2650 nM (active).

The values are drawn from PubChem BioAssay AID602256 (National Center for Advancing Translational Sciences (NCATS), 2012).
